These entries were drawn from the full list.
aSyn UTR act = Activators via SNCA 5'UTR binding, MLPCN; 300,000 compounds, 7.1% hits; AID 1814; activity score, % (tested at 7.5 µM), hits read low; alpha-synuclein 5'UTR reporter, activators screen; in the data active = activity score below about -60%
Numbers without * were called inactive.

SMILES	aSyn UTR act
CC(=O)Nc1ccc(/C=C/c2ccc3cccc([N+](=O)[O-])c3n2)cc1	-112.0*
O=[N+]([O-])c1ccc(-n2cc(-c3ccccc3)nn2)cc1	-79.6*
CCCOc1ncnc2c1[nH]c1ccc(C)cc12	-92.2*
O=C(Nc1nnc(-c2ccccc2)o1)C1CCCCC1	-62.7*
Cc1nnc(NC(=O)c2ccc(S(=O)(=O)C(F)F)cc2)s1	-78.4*
COc1ccc(NC(=S)Nc2ccc3nccnc3c2)cc1	-227.3*
O=C/C(=C\Nc1ccccn1)c1nc2ccccc2o1	-106.9*
O=C(CN1C(=O)CCC1=O)c1ccc(-c2ccccc2)cc1	-81.7*
Cc1cc(N2CCOCC2)ccc1/C=C1\SC(=O)N(C(C)C)C1=O	-114.6*
O=C(CCNC(=O)c1ccc(Cl)cc1)NCCC1=CCCCC1	-124.4*
N/C(=N\OC(=O)c1ccco1)c1cccnc1	-78.4*
CCC1=Nc2cc(C(=O)NCC3CCCO3)ccc2Sc2ccc(Cl)cc21 (stereo not given)	-73.7*
O=C(Nc1ccc(N2CCOCC2)cc1)Nc1ccc(Cl)c(Cl)c1	-139.2*
COc1ccc(NC(=O)N2CCCCC2)cc1	-65.5*
Cc1ccc(O)c(CNc2cnc3ccccc3c2)c1	-99.7*
Oc1sc(C=Nc2ccccc2)c2ccccc12	-254.0*
O=C(O)c1cccc(-n2cc(-c3cccc(C(F)(F)F)c3)cn2)c1	-127.6*
CC(=O)N1CCc2cc(N=NC3=C(O)CC(C)(C)CC3=O)ccc21	-95.1*
O=S(=O)(c1ccc(OCc2nc3ccccc3s2)c(Cl)c1)N1CCOCC1	-140.7*
CC(=O)NC1=NN(C(C)=O)C(c2ccc(C(C)C)cc2)S1 (stereo not given)	-77.5*
O=C(/C=C/c1ccc(F)cc1)N1CCCc2ccccc21	-64.9*
CN(C)/C=N/c1nc(-c2ccc3c(c2)OCO3)cs1	-171.2*
Cn1cccc1C(=O)C(=O)Nc1ccccc1C(F)(F)F	-129.7*
CCN1CCN(c2ccc(NC(=O)c3ccc([N+](=O)[O-])o3)cc2Cl)CC1	126.2
COc1ccc(-c2nc(-c3ccc(Br)o3)no2)cc1OC	-210.5*
SMILES	aSyn UTR act
O=C(Nc1ccccc1Cl)c1cccc(COc2cc(Cl)ccc2Cl)c1	-119.8*
CN(C(=O)c1ccc(S(=O)(=O)c2cccc(Cl)c2)c([N+](=O)[O-])c1)C1CCCCC1	-86.4*
Cc1ccc(NC(=O)/C=C/c2cccs2)c([N+](=O)[O-])c1	-160.7*
O=C(/C=C/c1ccco1)Nc1ccc2nc3n(c(=O)c2c1)CCCC3	-175.9*
CC(C)c1nnc(NC(=O)c2nc(S(=O)(=O)Cc3ccccc3F)ncc2Cl)s1	-72.1*
COc1ccccc1NC(=O)Cn1nnc(-c2ccccc2NC(=O)c2cc3ccccc3oc2=O)n1	-118.9*
CCc1ccc(OCC(=O)Nc2ncn[nH]2)cc1	-87.5*
CCOC(=O)C1CCCN(C(=O)CCC(=O)Nc2ccc3nc(N4CCOCC4)cc(C)c3c2)C1 (stereo not given)	-62.7*
Cc1ccnc(NS(=O)(=O)c2ccc(NC(=O)COc3ccccc3)cc2)n1	68.4
Clc1ccc(-c2cn3c(n2)SCC3)cc1	-186.5*
C=CCn1cccc(C(=O)Nc2ccc(Cl)cc2)c1=O	-140.9*
S=C(Nc1ccc2nccnc2c1)N1CCCC1	-86.7*
Cc1cccc(N=C2NN=C(c3ccc4c(c3)OCCO4)CS2)c1	-139.8*
CSc1ccccc1-c1nnc(-c2ccc(Cl)cc2Cl)o1	-109.4*
Cc1ccc2[nH]c(C)c(/C=N/Nc3nc4ccccc4s3)c2c1	-140.3*
Cc1nn(C)c(Sc2ccccc2N)c1[N+](=O)[O-]	-68.8*
COc1cccc(NC(=O)c2cc3cccc(OC)c3o/c2=N\O)c1	-80.8*
Cc1cc2n(n1)SC(Nc1ccc(F)c(Cl)c1)N2 (stereo not given)	-76.9*
Nc1ccc(S(=O)(=O)Nc2nccc(/C=C/c3ccc(Cl)cc3Cl)n2)cc1	-66.8*
O=c1c2ccccc2ncn1CCOc1ccccc1[N+](=O)[O-]	-63.2*
O=C(Nc1nc2ccc(Cl)cc2s1)C1CC1	-150.4*
COc1cccc(-c2nc(-c3ccccn3)no2)c1OC	-218.7*
Cc1ccc(C(=O)Nc2cccc(C(=O)N3CCOCC3)c2)cc1	-89.1*
COc1ccccc1NCC(=O)N/N=C(\C)c1cccs1	-91.7*
O=C(c1cc(-c2ccc(Cl)cc2Cl)on1)N1CCCCCC1	-71.5*
SMILES	aSyn UTR act
CC1(C)NC(=O)N(CCCOc2ccc(Br)cc2Cl)C1=O	-148.1*
CCc1ccc(OCC(=O)N2CCc3ccccc32)cc1	-190.3*
O=C(Nc1nccs1)c1ccc(Cl)s1	-105.6*
CCOc1ccc(-c2nc(CSCC(=O)N3CCN(c4cccc(OC)c4)CC3)c(C)o2)cc1	68.5
CC(C)Cn1c(=O)c(C(=O)Nc2ccncc2)c(O)c2ccccc21	65.8
O=C(NCCCn1ccnc1)c1cc2ccccc2oc1=O	-65.0*
C/C(=N\OC(=O)NC1CCCCC1)c1sc(-c2ccccc2)nc1C	-114.8*
COc1ccccc1CC(=O)NCc1csc(-c2cccs2)n1	-117.4*
Cn1c(C(=O)NCc2ccccn2)cc2c(=O)n3ccccc3nc21	-88.6*
Clc1ccc(COc2ccccc2-c2ccnc3ncnn23)cc1	-75.0*
Cc1ccc(C(=O)/C=C/Nc2cccc(O)c2)cc1	-193.6*
Cc1ccc(-c2nc3sc4c(c3c(=O)n2N)CCCC4)cc1	-107.2*
CC(=O)Nc1ccc(-c2csc(Nc3ccccn3)n2)cc1	-161.1*
O=C(Nc1nc2c(cc3c4c(cccc42)CC3)s1)c1ccccc1Cl	-65.0*
Oc1c(N=NC(=S)Nc2ccccc2F)c2ccccc2n1Cc1ccccc1	71.7
O=C(Nc1ccccc1)NC1CCCCCCC1	-106.2*
CCOC(=O)c1ccc(-c2ccc(/C=N/NC(=O)CN(c3ccccc3Cl)S(C)(=O)=O)o2)cc1	-152.9*
COCCC1CCCCN1C(=O)c1cc(COc2cccc(C(C)=O)c2)on1 (stereo not given)	-95.8*
O=C(Nc1ccccn1)c1ccc(COc2ccccc2Cl)o1	-70.9*
Clc1ccc(SCc2cn3cccnc3n2)cc1	-64.4*
Cc1ccc(C(=O)N/N=C2\CCc3ccccc32)c(C)c1	-139.1*
CC(=O)N(/N=C1\Sc2ccccc2C1=O)c1ccccc1C	-170.1*
O=C(NC1CCCC1)c1cc2c(ccc3ccccc32)o1	-202.3*
CCn1cnc2cc(NCc3ccc(C)cc3)ccc21	-127.9*
O=C(Nc1ccccc1)O[C@@H]1C[C@H]2CCC(=O)N3CC[C@@H](C1)[C@@H]23	-135.7*
SMILES	aSyn UTR act
Cc1ccc(C(=O)CC(=O)c2ccc(C)cc2O)cc1	-94.8*
COc1ccccc1C(=O)Nc1cccc(NC(=O)c2ccccc2OC)n1	-112.3*
O=C(Nc1nc2ccccc2[nH]1)c1cc(F)cc(F)c1	-148.2*
Cc1cc(N2CCN(C)CC2)nc2ccc(NC(=O)c3ccc(Br)o3)cc12	-102.8*
Cc1nc(C)c(-c2csc(NCc3ccco3)n2)s1	-99.4*
Nc1cc2c(cc1O)CCCC2	-90.5*
COc1ccccc1C(=O)Nc1nc2ccc(S(C)(=O)=O)cc2s1	-118.4*
COc1cc(/C=C/c2noc(-c3ccccc3O)n2)ccc1OC(C)=O	-130.5*
CCn1c(SCC(=O)Nc2ccc(C(C)=O)cc2)nc2nc3c(cc2c1=O)COC(C)(C)C3	-83.1*
COc1ccc(NC(=O)Nc2ccc3[nH]ccc3c2)cc1	-112.4*
O=C(Nc1ccc(C(F)(F)F)cc1)c1ccc2ncsc2c1	-167.3*
N#Cc1nc(-c2ccc(OCc3ccccc3Cl)cc2)oc1NCCCn1ccnc1	-65.0*
C=CC(=O)Oc1ccc(N2Cc3ccccc3C2=O)cc1	-113.5*
COc1ccc(C2=NOC(C(=O)NCc3ccc(F)cc3)C2)cc1OC (stereo not given)	81.5
